Laboratory results as given in PubChem BioAssay (NCATS).
Results filed as inconclusive are left out. A number with no mark means an inactive call. Calls follow the shape of the dose curve; as a rule, active = well fitted activation curve with a large enough effect; inconclusive = small, poorly fitted or top-dose-only effect; inactive = no such curve, though single readings can be large or run the other way.

These molecules were tested against Cellular tumor antigen p53 (Homo sapiens) (UniProt P04637) (assay: Primary qHTS for small molecule compounds that upregulate eGFP-tagged delta133p53alpha (in N-terminal) cells. (AID 2060322;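 also: cells pre-induced with doxycycline then dosed without doxycycline; series mostly up to about 56 µM; 0% = DMSO vehicle and 100% = reference activator; nearly all actives have a fitted effect of over 75% in size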)). Details: NCI-H358 eGFP-delta133p53alpha fluorescence, 24 h; activation: hits give high values.
Method in brief: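 NCI-H358 cells pre-induced 24 h with 10 ng/ml doxycycline for eGFP-delta133p53alpha, plated dox-free and exposed 24 h at 37C to titrated compounds. Fixed, Hoechst-stained; gated GFP peak intensity by laser scanning cytometry, normalized to DMSO (0%) and 57.5 uM 5-azacytidine (100%).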

Sequence of Cellular tumor antigen p53 (Homo sapiens) (P04637 whole entry, looked up): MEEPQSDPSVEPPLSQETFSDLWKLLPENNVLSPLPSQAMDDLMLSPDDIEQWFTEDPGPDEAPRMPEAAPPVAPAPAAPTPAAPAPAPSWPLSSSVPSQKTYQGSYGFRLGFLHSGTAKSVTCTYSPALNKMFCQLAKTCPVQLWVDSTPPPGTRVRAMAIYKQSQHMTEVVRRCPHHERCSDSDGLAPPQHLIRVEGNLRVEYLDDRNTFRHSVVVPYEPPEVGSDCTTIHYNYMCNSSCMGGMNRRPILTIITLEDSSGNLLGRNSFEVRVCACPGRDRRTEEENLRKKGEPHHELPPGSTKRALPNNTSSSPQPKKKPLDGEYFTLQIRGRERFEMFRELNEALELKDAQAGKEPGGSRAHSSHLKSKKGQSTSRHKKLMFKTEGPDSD

| SMILES | activation |
| --- | --- |
| CCCCCCCCCCCCCCNCCO | -16.7% |
| CC[N+](C)(CC)CCOC(=O)C(O)(c1ccccc1)C1CCCCC1 (stereo not given) | -16.7% |
| CN1CCC[C@H]1CCO[C@](C)(c1ccccc1)c1ccc(Cl)cc1 | 16.8% |
| CC(NN)c1ccccc1 (stereo not given) | 6.69% |
| COC(=O)C(c1ccccc1Cl)N1CCc2sccc2C1 (stereo not given) | 10.7% |
| O=C(NCCCN1CCOCC1)c1ccc(Cl)cc1 | -23.2% |
| O=C1OCCN1/N=C/c1ccc([N+](=O)[O-])o1 | -3.35% |
| COc1cc(N2CCN(C)CC2)ccc1Nc1nc(N)c(C(=O)c2c(Cl)cccc2Cl)s1 | -2.41% |
| CNc1nc(-c2ccc3c(N)n[nH]c3c2)cc(N2C[C@@H](C(=O)NC3CCCCC3)CC[C@@H]2C)n1 | -21.3% |
| COc1ccc(-c2cc(C(F)F)nn2-c2ccc(S(N)(=O)=O)cc2)cc1F | -21.8% |
| CC[C@H](CC[C@@H](C)[C@H]1CC[C@H]2[C@@H]3CC=C4C[C@@H](O)CC[C@]4(C)[C@@H]3CC[C@]12C)C(C)C | -21.3% |
| CC(C)=CCOc1ccc(/C=C/C(=O)c2ccc(OCC=C(C)C)cc2OCC(=O)O)cc1 | -1.67% |
| COc1cc(N)c(Cl)cc1C(=O)NC1CCN(CCCOc2ccc(F)cc2)CC1OC (stereo not given) | 13% |
| COc1ccc(-c2coc3cc(O)ccc3c2=O)cc1 | -10.4% |
| FC1(F)C(F)(F)C(F)(F)C2(F)C(F)(F)C(F)(F)C(F)(F)C(F)(F)C2(F)C1(F)F (stereo not given) | -7.34% |
